Results: PubChem BioAssay (NCATS)
Results filed as inconclusive are left out. A call without a number means that no potency is given here. Unmarked numbers belong to inactive results. Activity calls are given as the source filed them. The call rests on the fitted dose curve; in most records, active means well fitted curve in the direction sought with a large enough effect; inconclusive means small, poorly fitted or top-dose-only effect, or another doubt; inactive means no such curve, though single readings can be large; an effect the other way counts as inactive or inconclusive.

Experiments:
[1] = qHTS of pediatric cancer cell lines to identify multiple opportunities for drug repurposing: Primary screen for NB1643 cells (AID 1347099); further: nearly all actives have a fitted effect of over 50% in size; further: potency means the concentration at half of the fitted maximal effect
Summary of the method: (§1)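 Readout: CellTiter-Glo luminescence, 48 h treatment. Controls DMSO (neutral) and bortezomib 2.3 µM final (positive). Potency and efficacy taken from primary-screen concentration-response curves.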

[2] = qHTS of pediatric cancer cell lines to identify multiple opportunities for drug repurposing: Primary screen for LAN-5 cells (AID 1347100); further: potency means the concentration at half of the fitted maximal effect
Summary of the method: (§2)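 Cells (500-1,000/well) in growth media were settled 5 h at 37 degrees C, then given compounds for 48 h. Viability was read as CellTiter-Glo luminescence. Primary runs used MIPE at 11 points (0.78 nM-46 µM) and NPC at 8 points (0.59 nM-46 µM); follow-ups used 11 points.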

[3] = qHTS of pediatric cancer cell lines to identify multiple opportunities for drug repurposing: Primary screen for BT-12 cells (AID 1347101); further: nearly all actives have a fitted effect of over 25% in size; further: potency means the concentration at half of the fitted maximal effect
Summary of the method: (§3)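 Cells (500-1,000/well) rested 5 h, then received compounds for 48 h; metabolically active cells were measured by CellTiter-Glo luminescence. Final concentrations spanned up to 46 µM (MIPE, 11-point) or 0.59 nM-46 µM (NPC, 8-point) in primary screens, 11-point in follow-ups.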

[4] = qHTS of pediatric cancer cell lines to identify multiple opportunities for drug repurposing: Primary screen for Rh18 cells (AID 1347102); further: nearly all actives have a fitted effect of over 65% in size; further: potency means the concentration at half of the fitted maximal effect
Summary of the method: as §2

[5] = qHTS of pediatric cancer cell lines to identify multiple opportunities for drug repurposing: Primary screen for OHS-50 cells (AID 1347103); further: nearly all actives have a fitted effect of over 40% in size; further: potency means the concentration at half of the fitted maximal effect
Summary of the method: as §3

[6] = qHTS of pediatric cancer cell lines to identify multiple opportunities for drug repurposing: Primary screen for MG 63 (6-TG R) cells (AID 1347105); further: nearly all actives have a fitted effect of over 50% in size; further: potency means the concentration at half of the fitted maximal effect
Summary of the method: as §1

[7] = qHTS of pediatric cancer cell lines to identify multiple opportunities for drug repurposing: Primary screen for Rh30 cells (AID 1347107); further: nearly all actives have a fitted effect of over 75% in size; further: potency means the concentration at half of the fitted maximal effect
Summary of the method: as §2

[8] = qHTS of pediatric cancer cell lines to identify multiple opportunities for drug repurposing: Primary screen for RD cells (AID 1347104); further: nearly all actives have a fitted effect of over 55% in size; further: potency means the concentration at half of the fitted maximal effect
Summary of the method: as §1

[9] = qHTS of pediatric cancer cell lines to identify multiple opportunities for drug repurposing: Primary screen for control Hh wild type fibroblast cells (AID 1347106);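 further: series mostly up to about 46 µM; a drop in luminescence marks cytotoxicity and a rise apparent proliferation; nearly all actives have a fitted effect of over 55% in size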
Summary of the method: as §2

[10] = qHTS of pediatric cancer cell lines to identify multiple opportunities for drug repurposing: Primary screen for Rh41 cells (AID 1347108); further: nearly all actives have a fitted effect of over 70% in size; further: potency means the concentration at half of the fitted maximal effect
Summary of the method: as §1

Structure (SMILES)	Potency [1]	Potency [2]	Potency [3]	Potency [4]	Potency [5]	Potency [6]	Potency [7]	Potency [8]	Potency [9]	Potency [10]
OC[C@H]1O[C@@H](OCCc2ccc(O)cc2)[C@H](O)[C@@H](O)[C@H]1O	inactive	inactive	inactive	inactive	inactive	inactive	inactive	–	–	–
CCNC(=O)[C@H]1O[C@@H](n2cnc3c(N)nc(NCCc4ccc(CCC(=O)O)cc4)nc32)[C@H](O)[C@H]1O	inactive	inactive	inactive	inactive	–	inactive	inactive	inactive	inactive	inactive
CC[C@@H]([C@H](C)O)n1ncn(-c2ccc(N3CCN(c4ccc(OCC5CO[C@@](Cn6cncn6)(c6ccc(F)cc6F)C5)cc4)CC3)cc2)c1=O (stereo not given in full)	23.5 µM (active)	18.7 µM (active)	21.7 µM (active)	–	21.7 µM (active)	inactive	–	20.9 µM (active)	inactive	–
O[C@@H](COc1cccc2ncccc12)CN1CCN(C2c3ccccc3[C@@H]3[C@H](c4ccccc42)C3(F)F)CC1 (stereo not given in full)	3.32 µM (active)	4.73 µM (active)	24.3 µM (active)	–	15.5 µM (active)	29.6 µM (active)	16.6 µM (active)	18.7 µM (active)	inactive	18.7 µM (active)
C[C@H]1[C@H](O)O[C@@H]2O[C@@]3(C)CC[C@@H]4[C@H](C)CC[C@@H]1[C@@]24OO3	5.9 µM (active)	6.62 µM (active)	1.53 µM (active)	–	1.37 µM (active)	23.5 µM (active)	inactive	1.87 µM (active)	inactive	inactive
O=C(O)CCC=CCC[C@@H]1[C@H](N2CCCCC2)[C@@H](O)C[C@@H]1OCc1ccc(-c2ccccc2)cc1	5.9 µM (active)	inactive	inactive	inactive	–	inactive	–	–	inactive	18.7 µM (active)
CC1CCN(c2cc(N3CCN(C)CC3)ccc2NC(=O)c2cc(C#N)c[nH]2)CC1	inactive	inactive	inactive	inactive	–	inactive	inactive	–	inactive	–
CC(C)[C@H](O)C(=O)N[C@@H](C)C(=O)N[C@@H]1C(=O)N(C)CCc2ccccc21	20.9 µM (active)	inactive	inactive	inactive	–	–	–	–	inactive	inactive
CCC(=C(c1ccc(O)cc1)c1ccc(OCCNC)cc1)c1ccccc1	23.5 µM (active)	26.4 µM (active)	27.3 µM (active)	–	21.7 µM (active)	23.5 µM (active)	–	33.2 µM (active)	–	–
O=C(O)C1=CC(O)C(O)[C@H](O)C1 (stereo not given in full)	inactive	inactive	inactive	–	inactive	inactive	inactive	inactive	inactive	inactive
O=C(CO)N1CCC(c2[nH]nc(-c3ccc(Cl)cc3)c2-c2ccncn2)CC1	inactive	inactive	inactive	–	inactive	inactive	–	inactive	inactive	–
Cc1nc(C(=O)NCC(=O)O)c(O)c2ccc(Oc3ccccc3)cc12	inactive	inactive	inactive	inactive	–	–	inactive	inactive	–	inactive
CC1(C)[C@H]2CC[C@]3(C)[C@@H](C(=O)C=C4[C@@H]5C[C@@](C)(C(=O)O)CC[C@]5(C)CC[C@]43C)[C@@]2(C)CC[C@@H]1O	inactive	inactive	inactive	inactive	–	inactive	inactive	inactive	inactive	inactive
O=C1Nc2ccc(I)cc2C1=Cc1cc(Br)c(O)c(Br)c1	inactive	inactive	inactive	inactive	–	inactive	inactive	inactive	inactive	–
CN1c2ccccc2C(=O)N2CCc3c([nH]c4ccccc34)C21 (stereo not given)	13.2 µM (active)	inactive	inactive	inactive	inactive	inactive	inactive	–	inactive	inactive
CC(=O)OCC(=O)[C@@]12OC(C)(C)O[C@H]1C[C@H]1[C@@H]3C[C@H](F)C4=CC(=O)C=C[C@]4(C)[C@@]3(F)[C@@H](O)C[C@@]12C	inactive	inactive	inactive	inactive	–	inactive	inactive	inactive	inactive	–
CN(C)CCOc1ccc(C(=C(CCCl)c2ccccc2)c2ccccc2)cc1	inactive	inactive	inactive	inactive	–	inactive	inactive	inactive	inactive	inactive
CC1(COc2ccc3c(c2)ncn3-c2ccc3cccc(N4CCC(N)CC4)c3n2)COC1	inactive	0.001 µM (active)	6.11 µM (active)	10.5 µM (active)	13.7 µM (active)	–	inactive	0.59 µM (active)	–	–
COc1cc(C=CC(=O)O)ccc1O	inactive	inactive	inactive	inactive	–	inactive	inactive	inactive	inactive	inactive
CC[C@H](CC#N)OC(=O)N[C@@H](C)c1cccc(NC(=O)Nc2ccc(-c3cnco3)c(OC)c2)c1	0.743 µM (active)	0.662 µM (active)	0.611 µM (active)	inactive	7.69 µM (active)	–	–	–	–	inactive
